Potency estimated from few doses data for 18 compounds are collected here from PMC11062922 (Nature Chemical Biology, 2023).

Structures are written as SMILES. Like-named read-outs stand apart in the source and are kept apart here.

Set-up in all cases: species or system human, MV4-11 + K-562 + COLO205 + SK-N-BE2 + OVCAR-8
One experiment relates to AURKB. The settings on record: read-out: apparent Kd, n = 1.
The subject of the next experiment is EPHB6. The settings on record: read-out: apparent Kd, n = 1.
Another experiment relates to DDR2. Particulars: read-out: apparent Kd, n = 1.
The next experiment has as its system EPHA5. The settings on record: read-out: apparent Kd, n = 1.
For the next experiment, the system named is MAPK14. The settings on record: read-out: apparent Kd, n = 1.
Another experiment relates to BMPR1B. Particulars: read-out: apparent Kd; compound concentrations: 100 nM and 1000 nM (sheet 'Samples'), CATDS: 3.2416583266463302E-2; n = 1.
In a further experiment the test system is CDK17. The settings on record: read-out: apparent Kd, n = 1.
Another experiment concerns FLT4. Particulars: read-out: apparent Kd, compound concentrations: 100 nM and 1000 nM (sheet 'Samples'), n = 1.
The next experiment deals with PLK4. Particulars: read-out: apparent Kd, n = 1.
The test system of another experiment is PRKD2. Particulars: read-out: apparent Kd, n = 1.
In the next experiment the test system is PRKD3. Particulars: read-out: apparent Kd, n = 1.
The next experiment has as its system AKT2. The settings on record: read-out: apparent Kd, compound concentrations: 100 nM and 1000 nM (sheet 'Samples'), n = 1.
The next experiment deals with EPHB1. The settings on record: read-out: apparent Kd, n = 1.
For a further experiment, the system named is RIOK2. The settings on record: read-out: apparent Kd; compound concentrations:100 nM and 1000 nM (sheet 'Samples'); n = 1.
The next experiment concerns TNK2. Particulars: read-out: apparent Kd, n = 1.
The next experiment concerns AKT1. The settings on record: read-out: apparent Kd; compound concentrations: 100 nM and 1000 nM (sheet 'Samples'), CATDS: 9.7335035775878098E-2; n = 1.
[1] abbreviates: compound concentrations:100 nM and 1000 nM (sheet 'Samples').

As for `Cn1cc(-c2cnc(N)c3c(-c4ccc5c(c4)CCN5C(=O)Cc4ccccc4)csc23)cn1` [GSK2593074A], the potency estimated from few doses with AURKB (setting [1]) is 692 nM; with EPHB6 (setting [1]), 151 nM.

With `CNc1nccc(-c2c(-c3ccc(F)cc3)ncn2C2CCN(C)CC2)n1` [SB-222903], the potency estimated from few doses is 625 nM in the experiment on DDR2 (setting [1]); 465 nM in the experiment on EPHA5 (setting [1]); 29.9 nM in the experiment with MAPK14 (compound concentrations: 100 nM and 1000 nM (sheet 'Samples'), CATDS: 0.13479921836841699).

For `CC(=O)N1CCN(c2ccc(Nc3nccc(-c4sc(C(C)C)nc4-c4cccc(NS(=O)(=O)c5ccccc5)c4)n3)cn2)CC1` [GSK1645872A], the potency estimated from few doses is 615 nM in the experiment on BMPR1B; 620 nM with CDK17 (compound concentrations: 100 nM and 1000 nM (sheet 'Samples'), CATDS: 3.2303603060191699E-2); 1230 nM in the experiment with EPHB6 (compound concentrations: 100 nM and 1000 nM (sheet 'Samples'), CATDS: 2.50190585057842E-2); 1410 nM with FLT4 (CATDS: 2.4036705391895501E-2); 331 nM in the experiment with PLK4 (compound concentrations: 100 nM and 1000 nM (sheet 'Samples'), CATDS: 4.4195990908193997E-2); 179 nM in the experiment with PRKD2 (compound concentrations: 100 nM and 1000 nM (sheet 'Samples'), CATDS: 6.4833229163543699E-2). Besides, the potency estimated from few doses with PRKD3 (compound concentrations: 100 nM and 1000 nM (sheet 'Samples'), CATDS: 5.5326802343899903E-2) was 227 nM.

Turning to `Cn1cc(-c2ccc3c(c2)CCN3C(=O)Cc2cc(F)cc(C(F)(F)F)c2)c2c(N)ncnc21` [GSK2635225A], the potency estimated from few doses in the experiment on AKT2 (CATDS: 0.123001791308401) is 1850 nM.

For the compound `Cc1ccc(O)cc1Nc1ccnc2ccc(C(C)(C)C)cc12` [GW856805X], the potency estimated from few doses in the experiment on EPHA5 (compound concentrations: 100 nM and 1000 nM (sheet 'Samples'), CATDS: 8.5514092870098604E-2) is 16.4 nM; with EPHB1 (compound concentrations: 100 nM and 1000 nM (sheet 'Samples'), CATDS: 6.9197667639957702E-2) it was 25.7 nM.

For the compound `N#Cc1cccc(Nc2nccc(-c3cnn4ncccc34)n2)c1` [GW778894X], the potency estimated from few doses in the experiment on CDK17 (setting [1]) is 44.8 nM; in the experiment on RIOK2 it was 75.3 nM.

Regarding `CN1CCN(Cc2ccc(-c3ccc4c(Nc5ccc(Oc6ccccn6)cc5)ccnc4c3)o2)CC1` [GW567140X], in the experiment with TNK2 (compound concentrations: 100 nM and 1000 nM (sheet 'Samples'), CATDS: 4.3541420759690502E-2), the potency estimated from few doses was 720 nM.

On to `c1ccc(Oc2ccc(Nc3ccnc4cc(-c5ccc(CN6CCCCC6)o5)ccc34)cc2)nc1` [GW567143X], for which the potency estimated from few doses in the experiment on AURKB (compound concentrations: 100 nM and 1000 nM (sheet 'Samples'), CATDS: 3.8957530355760599E-2) was 1180 nM; in the experiment with EPHB6 (compound concentrations: 100 nM and 1000 nM (sheet 'Samples'), CATDS: 3.4972740863409998E-2), 1830 nM; in the experiment with TNK2 (compound concentrations: 100 nM and 1000 nM (sheet 'Samples'), CATDS: 3.98580587888741E-2), 1080 nM.

`O=S(=O)(CCOCc1ccc(-c2ccc3ncnc(Nc4ccc(OCc5cccc(F)c5)c(Cl)c4)c3c2)o1)c1ccccc1` [GW615311X]: the potency estimated from few doses with AKT2 (CATDS: 2.19467490651379E-2) was 2450 nM; in the experiment with CDK17 (compound concentrations: 100 nM and 1000 nM (sheet 'Samples'), CATDS: 2.3617209164995101E-2), 2010 nM; with MAPK14 (compound concentrations: 100 nM and 1000 nM (sheet 'Samples'), CATDS: 2.8626143180457999E-2) it was 1290 nM.

For the compound `O=S(=O)(c1ccc(-c2ccnc3[nH]ccc23)cc1)N1CCCC1` [GSK846226A], the potency estimated from few doses in the experiment on RIOK2 was 2220 nM.

For `COc1cc(/C=N/Nc2ncnc3[nH]ncc23)ccc1O` [GW578748X], the potency estimated from few doses in the experiment with RIOK2 is 1600 nM.

`CC(C)c1nc(-c2ccc(F)c(NS(=O)(=O)c3c(F)cccc3F)c2)c(-c2ccnc(Nc3ccc(N4CCOCC4)nc3)n2)s1` [GSK1804250A]: the potency estimated from few doses is 738 nM with EPHB6 (setting [1]); 403 nM in the experiment with PLK4 (setting [1]); 232 nM in the experiment with PRKD2 (setting [1]); 510 nM with PRKD3 (setting [1]); 232 nM with TNK2 (setting [1]).

Regarding `COc1ccc(-c2nc3n(c2-c2ccncc2)CCC3)cc1.COc1ccc(-c2nc3n(c2-c2ccncc2)CCC3)cc1.O=S(=O)(O)O.O=S(=O)(O)O` [SKF-104493-B2], the potency estimated from few doses is 2500 nM in the experiment on AKT1; 687 nM with MAPK14 (compound concentrations: 100 nM and 1000 nM (sheet 'Samples'), CATDS: 0.181046976908248).

For the compound `CN1CCN(Cc2ccc(NC(=O)Nc3ccc(N(C)c4ccnc(Nc5ccc(CS(C)(=O)=O)cc5)n4)cc3)cc2)CC1.Cl` [GW827654A], the potency estimated from few doses in the experiment with AURKB (compound concentrations: 100 nM and 1000 nM (sheet 'Samples'), CATDS: 4.55704320916199E-2) was 700 nM; in the experiment on DDR2 (compound concentrations: 100 nM and 1000 nM (sheet 'Samples'), CATDS: 5.9738771402131699E-2) it was 348 nM; in the experiment on FLT4 (CATDS: 0.106760971330705), 109 nM; in the experiment with TNK2 (compound concentrations: 100 nM and 1000 nM (sheet 'Samples'), CATDS: 6.4241949787580299E-2), 295 nM.

In the case of `CC(=O)N1CCN(c2ccc(Nc3nccc(-c4sc(C(C)C)nc4-c4cccc(NS(=O)(=O)c5cccc(Cl)c5)c4)n3)cn2)CC1` [GSK1660437A], the potency estimated from few doses is 643 nM with CDK17 (compound concentrations: 100 nM and 1000 nM (sheet 'Samples'), CATDS: 5.6429200744427303E-2); 114 nM in the experiment on PLK4 (compound concentrations: 100 nM and 1000 nM (sheet 'Samples'), CATDS: 0.17154832295699199); 680 nM with PRKD2 (compound concentrations: 100 nM and 1000 nM (sheet 'Samples'), CATDS: 5.4931765235902902E-2); 1110 nM with PRKD3 (compound concentrations: 100 nM and 1000 nM (sheet 'Samples'), CATDS: 4.4377312299456101E-2).

For `CC(C)c1nc(-c2cccc(NS(=O)(=O)c3c(F)cccc3F)c2F)c(-c2ccnc(Nc3ccc(N4CCOCC4)nc3)n2)s1` [GSK2008607A], the potency estimated from few doses in the experiment on CDK17 (compound concentrations: 100 nM and 1000 nM (sheet 'Samples'), CATDS: 2.730533885315E-2) was 587 nM; in the experiment on EPHB6 (compound concentrations: 100 nM and 1000 nM (sheet 'Samples'), CATDS: 2.9714339770291101E-2), 487 nM; with FLT4 (CATDS: 2.2429602546286599E-2) it was 967 nM; with PLK4 (compound concentrations: 100 nM and 1000 nM (sheet 'Samples'), CATDS: 0.15679756420664201) it was 38.7 nM; in the experiment on PRKD2 (compound concentrations: 100 nM and 1000 nM (sheet 'Samples'), CATDS: 3.65380455917537E-2), 323 nM; with PRKD3 (compound concentrations: 100 nM and 1000 nM (sheet 'Samples'), CATDS: 2.5792208741447099E-2), 671 nM. The potency estimated from few doses in the experiment with TNK2 (compound concentrations: 100 nM and 1000 nM (sheet 'Samples'), CATDS: 3.47729479590888E-2) was 355 nM.

On to `CC(C)c1nc(-c2cccc(NS(=O)(=O)c3c(F)cccc3F)c2)c(-c2ccnc(Nc3ccc(N4CCOCC4)nc3)n2)s1.Cl` [GSK1723980B], for which the potency estimated from few doses in the experiment on CDK17 (compound concentrations: 100 nM and 1000 nM (sheet 'Samples'), CATDS: 1.84448623420372E-2) is 647 nM; with EPHB6 (compound concentrations: 100 nM and 1000 nM (sheet 'Samples'), CATDS: 2.4657232775903402E-2) it was 294 nM; in the experiment with FLT4 (CATDS: 3.28978835638193E-2), 161 nM; with PLK4 (compound concentrations: 100 nM and 1000 nM (sheet 'Samples'), CATDS: 6.4259568423255198E-2), 54.8 nM; in the experiment on PRKD2 (compound concentrations: 100 nM and 1000 nM (sheet 'Samples'), CATDS: 3.4388885610582398E-2), 149 nM; in the experiment with PRKD3 (compound concentrations: 100 nM and 1000 nM (sheet 'Samples'), CATDS: 3.3451662470077102E-2), 156 nM. Besides, the potency estimated from few doses in the experiment with TNK2 (compound concentrations: 100 nM and 1000 nM (sheet 'Samples'), CATDS: 1.9330772041295699E-2) is 558 nM.

For `Cl.Cn1c(=O)c(Cc2ccc(F)cc2F)cc2cnc(NC3CCOCC3)nc21` [RO3308757-001], the potency estimated from few doses in the experiment with EPHA5 (setting [1]) is 399 nM; with EPHB1 (setting [1]), 541 nM; in the experiment with MAPK14 (setting [1]), 442 nM; with PLK4 (setting [1]) it was 963 nM; with TNK2 (setting [1]) it was 230 nM.
